{
  "source": "PubChem BioAssay (NCATS)",
  "key": {"[1]": {"test": "Validation screen for inhibitors of Lassa infection (AID 463096)", "details": "Lassa virus infection, cell-based; series mostly up to 46.1 µM"}, "[2]": {"test": "Inducers of the Endoplasmic Reticulum Stress Response (ERSR) in human glioma: Validation (AID 504836; active = well fitted curve in the direction sought with a large enough effect)", "details": "human glioma cells, ER stress response reporter; series mostly up to 38.3 µM", "how_it_was_run": "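Stably transfected U87-MG human glioma cells carrying a GRP78-based luminescent sensor were seeded at 1000 cells/well, pin-dosed with compounds and incubated 16 h. Luciferase reagent was then added, and end-point luminescence was read after 10 min at room temperature.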"}, "[3]": {"test": "qHTS for Inhibitors of the Functional Ribonucleoprotein Complex (vRNP) of Lassa (LASV) Arenavirus: LASV Primary Screen - GLuc reporter signal (AID 1347082; calls by dose curve; tested in HEK293 reporter line; note: nearly all actives have a fitted effect of over 60% in size; note: potency is the fitted concentration of half-maximal effect)", "details": "LASV minigenome vRNP, Gaussia luciferase reporter; series mostly up to 57.5 µM"}, "[4]": {"target": "Nucleoprotein (Lymphocytic choriomeningitis virus (strain Armstrong)) (UniProt P09992)", "sequence (P09992 whole entry, looked up)": "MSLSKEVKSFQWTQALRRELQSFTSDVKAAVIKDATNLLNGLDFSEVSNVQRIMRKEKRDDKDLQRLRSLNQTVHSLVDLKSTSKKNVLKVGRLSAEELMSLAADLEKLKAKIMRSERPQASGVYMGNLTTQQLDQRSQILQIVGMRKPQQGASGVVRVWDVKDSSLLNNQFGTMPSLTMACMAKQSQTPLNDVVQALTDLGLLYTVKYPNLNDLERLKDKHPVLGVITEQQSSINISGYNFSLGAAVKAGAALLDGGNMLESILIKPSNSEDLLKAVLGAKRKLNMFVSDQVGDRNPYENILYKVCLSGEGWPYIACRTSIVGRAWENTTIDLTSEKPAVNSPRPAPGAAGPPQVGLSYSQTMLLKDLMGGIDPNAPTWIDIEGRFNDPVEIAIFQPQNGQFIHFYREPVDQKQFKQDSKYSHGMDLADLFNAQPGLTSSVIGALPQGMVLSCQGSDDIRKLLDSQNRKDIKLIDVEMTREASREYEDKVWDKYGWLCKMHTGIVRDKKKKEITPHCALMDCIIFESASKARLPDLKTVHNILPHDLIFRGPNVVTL", "test": "qHTS for Inhibitors of the Functional Ribonucleoprotein Complex (vRNP) of Lymphocytic Choriomeningitis Arenaviruses (LCMV): LCMV Primary Screen - GLuc reporter signal (AID 1347086); note: nearly all actives have a fitted effect of over 70% in size; note: potency is the fitted concentration of half-maximal effect", "details": "LCMV minigenome vRNP cell assay, Gaussia luciferase reporter; series mostly up to 57.5 µM"}, "[5]": {"test": "Primary qHTS for Huh7 cytotoxicity: counterscreen for inhibitors of MERS-S pseudotyped particle cell entry (AID 1479147)", "details": "cell viability read-out; series mostly up to 57.1 µM"}, "[6]": {"test": "Primary qHTS for inhibitors of MERS-S pseudo-typed particle cell entry (AID 1479149); note: nearly all actives have a fitted effect of over 60% in size", "details": "MERS-S pseudotyped particle entry, luciferase; series mostly up to 57.1 µM"}, "[7]": {"test": "Primary qHTS for Vero E6 cytotoxicity: counterscreen for inhibitors of SARS-S pseudo-typed particle cell entry (AID 1479150)", "details": "cell viability; series mostly up to 57.1 µM"}, "[8]": {"test": "Confirmatory qHTS to identify inhibitors of SARS-CoV-2 cell entry (AID 1645844); note: potency is the fitted concentration of half-maximal effect; nearly all actives have a fitted effect of over 45% in size", "details": "SARS-CoV-2 pseudotyped particle cell entry, luciferase; series mostly up to 57.2 µM", "how_it_was_run": "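HEK293-ACE2 cells (Expi293F stably expressing human ACE2) were pretreated with compounds for 1 hr at 37C, then infected with MLV-based particles carrying Wuhan-Hu-1 spike (C-terminal 19-aa truncation). Luciferase luminescence read after 48 hr; normalized to spike PP (100%) and bald PP (0%).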"}, "[9]": {"test": "Cytotoxicity counterscreen for inhibitors of SARS-CoV-2 cell entry (AID 1645845); note: nearly all actives have a fitted effect of over 50% in size", "details": "cell viability (SARS-CoV-2 entry assay cells); series mostly up to 57.1 µM", "how_it_was_run": "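Expi293F/hACE2 cells seeded overnight; cpd pin-transferred in DMSO, 1 h preincubation, + media, 48 h 37 C 5% CO2; ATPLite 1step luminescence; normalized to cells and no cells.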"}, "[10]": {"test": "Primary qHTS to identify inhibitors of SARS-CoV-2 cell entry (AID 1645846); note: nearly all actives have a fitted effect of over 45% in size", "details": "SARS-CoV-2 pseudovirus cell entry assay, luminescence; activity change, negative = inhibition: at 57.1 µM (top of the series) unless noted; series mostly up to 57.1 µM", "how_it_was_run": "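HEK293 cells stably expressing human ACE2, pre-treated 1 h with compound, then infected with MLV particles pseudotyped with Wuhan-Hu-1 spike (C-terminal 19-aa truncation). Luciferase luminescence after 48 h at 37 °C, normalised to spike PP and bald PP.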"}, "[11]": {"test": "VSVG counterscreen qHTS to identify inhibitors of SARS-CoV-2 cell entry (AID 1645847); note: potency is the fitted concentration of half-maximal effect; nearly all actives have a fitted effect of over 65% in size", "details": "VSV-G pseudotyped particle entry, luciferase; series mostly up to 57.2 µM", "how_it_was_run": "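HEK293-ACE2 cells (Expi293F, human ACE2) pretreated 1 h with compound, then infected with MLV-based VSV-G pseudotyped particles for 48 h at 37 C; luciferase luminescence normalized to VSV-G PP and bald PP wells.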"}, "[12]": {"test": "qHTS Assay for Lipid Storage Modulators (AID 1519)", "details": "Drosophila S3 cells, BODIPY lipid droplet/cell ratio, laser cytometry, cells loaded with oleic acid", "how_it_was_run": "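Cells seeded at 5,000 per well were treated with compounds over a concentration series and loaded with oleic acid (400 uM, as added). Lipid droplet fluorescence (488 nm excitation, 500-530 nm channel) was read by laser-scanning cytometry and normalized to 20 uM Triacsin C.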"}, "[13]": {"test": "qHTS profiling of the MIPE4 collection as inhibitors of Plasmodium falciparum (3D7) proliferation (AID 743344; call rule not given here)", "details": "P. falciparum 3D7 in erythrocytes, SYBR Green DNA fluorescence, 72 h; at 28.5 µM (top of the series) unless noted", "how_it_was_run": "(§1)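 Erythrocytes infected with P. falciparum (0.3% parasitemia, 2.5% hematocrit) incubated with compounds 72 h at 37 C, 5% CO2. Lysis with saponin/Triton buffer containing SYBR Green I, overnight at room temperature in the dark; DNA fluorescence (485/535 nm) normalised to 0.29 uM artemisinin and DMSO.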"}, "[14]": {"test": "qHTS profiling of the MIPE4 collection as inhibitors of Plasmodium falciparum (DD2) proliferation (AID 743345; call rule not given here)", "details": "P. falciparum Dd2 in erythrocytes, SYBR Green DNA, 72 h; at 28.5 µM (top of the series) unless noted", "how_it_was_run": "as §1"}, "[15]": {"test": "Primary qHTS for inhibitors of SARS-S pseudo-typed particle cell entry (AID 1479145)", "details": "SARS-S pseudotyped particle cell entry, luciferase reporter; series mostly up to 57.1 µM"}},
  "note": "Several values for one entry are separate records, joined by “and”; a condition that tells them apart may be missing. Identical values can stand only once. Inconclusive results are not listed. A call without a number means that no potency is given here. Activity calls are given as the source filed them. Unless noted, calls come from the whole dose curve.",
  "data": [
    {"smiles": "CC(=O)O[C@H]1C(=O)[C@@]2(C)C([C@H](OC(=O)c3ccccc3)[C@]3(O)C[C@H](OC(=O)[C@H](O)[C@@H](NC(=O)c4ccccc4)c4ccccc4)C(C)=C1C3(C)C)[C@]1(OC(C)=O)CO[C@@H]1C[C@@H]2O", "note": "(stereo partly drawn)", "values": [
      {"measurement": "Potency", "setting": "[1]", "value": "inactive"},
      {"measurement": "outcome", "setting": "[2]", "value": "inactive"},
      {"measurement": "Potency", "setting": "[3]", "value": "inactive"},
      {"measurement": "Potency", "setting": "[4]", "value": "inactive"},
      {"measurement": "outcome", "setting": "[5]", "value": "inactive"},
      {"measurement": "Potency", "setting": "[6]", "value": "inactive"},
      {"measurement": "outcome", "setting": "[7]", "value": "inactive"},
      {"measurement": "Potency", "setting": "[8]", "value": "42.9 nM (active)"},
      {"measurement": "Potency", "setting": "[9]", "value": "inactive"},
      {"measurement": "activity change, negative = inhibition", "setting": "[10]", "value": "-37.1% and -87.7%"},
      {"measurement": "Potency", "setting": "[11]", "value": "68.1 nM (active)"}
    ]},
    {"smiles": "CC(C(=O)O)c1ccc(-c2ccccc2)c(F)c1", "note": "(stereo not drawn)", "values": [
      {"measurement": "activity change, negative = inhibition", "setting": "[12]; at 57.5 µM (top of the series)", "value": "7.18% (inactive)"},
      {"measurement": "max response", "setting": "[12]; measured here: cell count channel max response", "value": 15.4, "unit": "%"},
      {"measurement": "max response", "setting": "[12]; measured here: lipid channel max response", "value": 28.2, "unit": "%"},
      {"measurement": "parasite growth, % of DMSO control", "setting": "[13]", "value": 86.5, "unit": "%"},
      {"measurement": "parasite growth remaining, % of DMSO control (lower = more inhibition)", "setting": "[14]", "value": 95.5, "unit": "%"},
      {"measurement": "Potency", "setting": "[3]", "value": "inactive"},
      {"measurement": "Potency", "setting": "[15]", "value": "inactive"},
      {"measurement": "outcome", "setting": "[5]", "value": "inactive"},
      {"measurement": "Potency", "setting": "[6]", "value": "inactive"},
      {"measurement": "outcome", "setting": "[7]", "value": "inactive"},
      {"measurement": "Potency", "setting": "[9]", "value": "inactive"},
      {"measurement": "Potency", "setting": "[10]", "value": "inactive"},
      {"measurement": "activity change, negative = inhibition", "setting": "[10]", "value": -16.8, "unit": "%"}
    ]},
    {"smiles": "CNC(=O)[C@H](CC1=CN=C2C=CCC=C12)NC(=O)[C@@H](CC(=O)NO)CC(C)C", "values": [
      {"measurement": "Potency", "setting": "[3]", "value": "15300 nM (active)"},
      {"measurement": "Potency", "setting": "[4]", "value": "3430 nM (active)"}
    ]},
    {"smiles": "COc1ccc(-c2cc(=O)c3c(O)c(OC)c(OC)cc3o2)cc1O", "values": [
      {"measurement": "Potency", "setting": "[3]", "value": "inactive"},
      {"measurement": "Potency", "setting": "[4]", "value": "inactive"}
    ]}
  ]
}
